# Data reported in PubChem BioAssay AID2546 (National Center for Advancing Translational Sciences (NCATS), 2010).
# In all, about 310,000 compounds went through this assay and about 11,000 (3.5%) were called active. Inconclusive results (about 8%) are left out. The sample as a whole holds a higher share of actives than the screen did. Values without a mark were called inactive. Calls come from the whole dose curve; as a rule, active = well fitted inhibition curve with a large enough effect; inconclusive = small, poorly fitted or top-dose-only effect, or effect the other way; inactive = flat fitted curve, though single readings scatter.
# Test: VP16 counterscreen qHTS for inhibitors of ROR gamma transcriptional activity;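 note: Gal4-VP16 expression switched on by copper sulfate through the metallothionein promoter; nearly all actives have a fitted effect of over 50% in size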
# Conditions: Drosophila S2 Gal4-VP16 UAS-luciferase, luminescence, 20 h; series mostly up to 53.6 µM; activity, negative = inhibition: at the top concentration
# % is set by controls: 0 for no effect and ±100 for the full control effect; potency is the fitted concentration of half-maximal effect.
SMILES,"activity, negative = inhibition",Potency
O=C(CN1C(=O)COc2ccc(Cl)cc21)Nc1ccc(N2CCOCC2)cc1,-5.32%,
O=C(NCC(=O)N1CCN(c2ccccc2O)CC1)c1ccc2ccccc2c1,1.8%,
COc1cc(C(=O)NCc2ccncc2)cc(Br)c1OCc1ccccc1,-1.79%,
CCOC(=O)c1ccc(NC(=O)c2cc(=O)[nH]c3ccccc23)cc1,-1.66%,
CCN(C(=O)c1cc([N+](=O)[O-])ccc1NCc1cccnc1)c1ccccc1,-7.93%,
Cn1cnc2c1c(=O)n(Cc1ccccc1C#N)c(=O)n2C,-8.7%,
CCSc1nc2sc3c(c2c(=O)n1-c1ccc(C)cc1)CCN(C)C3,-1.82%,
O=C(c1cc2ccccc2o1)N1CCN(c2cccc(C(F)(F)F)c2)CC1,-18.6%,
C=CCn1c(C23CC4CC(CC(C4)C2)C3)n[nH]c1=S,,2.51 µM (active)
CC1CC(=O)Nc2ccccc2N1S(=O)(=O)c1cccs1 (stereo not given),4.46%,
CC(=O)Nc1ccc(S(=O)(=O)Oc2ccc(/C=N/N=C3/NC(=O)C(CC(=O)O)S3)cc2)cc1 (stereo not given),-5.43%,
CC(NC(=S)Nc1ccc(OC(F)F)cc1)c1ccc(F)cc1 (stereo not given),,12.6 µM (active)
COc1ccc(CCC(C)N2CCc3ccccc3C2)cc1 (stereo not given),-0.938%,
CN(C)c1ccc(/C=C2\NC(=S)N(Cc3ccccc3)C2=O)cc1,,11.2 µM (active)
Cc1c(C(=O)NCC(c2ccco2)N2CCCC2)oc2ccc(Cl)cc12 (stereo not given),-2.12%,
COc1ccc(CN2CCNC(=O)C2CC(=O)NCc2cn[nH]c2-c2ccccc2)c(F)c1 (stereo not given),-5.29%,
O=C(O)CCn1c(O)c(C=C2N=c3ccccc3=N2)sc1=S,,3.55 µM (active)
CCC(=O)Nc1ccc(C(=O)Nc2ccc3c(c2)C(=O)N(CC2CCCO2)C3=O)cc1 (stereo not given),-24.9%,
COc1ccc(C(=O)N/N=C(\C)CC(=O)Nc2ccc(Cl)cn2)cc1,-20.9%,
COc1ccc2cc(C(=O)C3CCCN(C(=O)c4sc(C)nc4C)C3)ccc2c1 (stereo not given),-3.81%,
CCC(C)C(=O)Nc1ccccc1N1CCN(c2ccc(F)cc2)CC1 (stereo not given),0.0709%,
CCCn1c(CCNc2nc(-c3ccc(OC)cc3)cs2)nc2ccccc21,-4.87%,
O=C(/C=C/Sc1ncn[nH]1)c1ccc(Cl)cc1,,4.47 µM (active)
COc1ccccc1-c1nnc(NC(=O)c2ccc3ncsc3c2)o1,,0.501 µM (active)
Oc1ccc(Cl)cc1/C=N/c1nc2ccccc2[nH]1,-9.3%,
CN1CCN(C(=O)C(=O)c2cn(CC(=O)N3CCCC3)c3ccccc23)CC1,-3.11%,
CC(Oc1cccc(Cl)c1)C(=O)NC1CC(C)(C)NC(C)(C)C1 (stereo not given),-0.763%,

SMILES,"activity, negative = inhibition",Potency
COc1ccc(-c2cc(C(F)(F)F)nc(SCC(=O)Nc3ccc4c(c3)OCO4)n2)cc1OC,-26.3%,
Fc1ccc(/C=N/n2c(COc3ccccc3)n[nH]c2=S)cc1,-7.22%,
COc1cc(NS(=O)(=O)c2ccc(NC(=S)NC(=O)c3ccccc3)cc2)nc(OC)n1,10.4%,
Cc1c(NC(=O)Nc2ccccc2)cccc1[N+](=O)[O-],23.5%,
CC(=O)Nc1ccc(C(=O)N(C2=NC(C)CS2)c2ccc(Cl)cc2)cc1 (stereo not given),3.56%,
CCOC(=O)c1c(NC(=O)c2ccc(S(=O)(=O)N(C)CC3CCCO3)cc2)sc2c1CC(C)(C)NC2(C)C (stereo not given),-4.31%,
CCc1ccc(Oc2coc3cc(O)ccc3c2=O)cc1,-19.5%,
Cc1cc(C(C)(C)C)n2nc(C)c(-c3ccccc3)c2n1,-4.74%,
O=C(CCc1nnc(Cc2ccc3c(c2)OCO3)o1)NCCc1ccccc1Cl,1.16%,
C/C(=N\NC(=S)NC(C)C)c1ccc(C(C)(C)C)cc1,,3.98 µM (active)
C[C@]12CC[C@@H]3c4ccc(O)cc4C[C@@H](CCCCCCCCCS(=O)CCCC(F)(F)C(F)(F)F)C3[C@@H]1CC[C@@H]2O (stereo not given in full),-13.6%,
COc1ccc(OC)c(C(C)NC(=S)Nc2ccc(S(=O)(=O)Nc3ncccn3)cc2)c1 (stereo not given),10.8%,
COc1ccc2oc(C(=O)NCC(Cc3ccccc3)N(C)C)c(C)c2c1 (stereo not given),-12.4%,
CCOC(=O)Cc1csc(NC(=O)CN(C)S(=O)(=O)c2ccc3c(c2)CCC(=O)N3)n1,,11.2 µM (active)
COc1ccc(NC(=O)C/C(C)=N/NC(=O)c2cnccn2)cc1Cl,21.2%,
COc1cccc(CN(C)C(=O)CC23CC4CC(CC(C4)C2)C3)c1OC,-3.75%,
CCOC(=O)C1(Cc2ccccc2C)CCCN(C(=O)CCc2c(C)noc2C)C1 (stereo not given),-7.72%,
O=C(CC1Nc2ccccc2NC1=O)Nc1ccccc1 (stereo not given),,5.01 µM (active)
CCOc1cc(/C=C(/C#N)c2ccc(Cl)cc2)cc(Cl)c1OCC(=O)O,,0.794 µM (active)
CCOC(=O)C1(Cc2cccc(OC)c2)CCCN(C(=O)CCSC)C1 (stereo not given),-1%,
COc1ccc(CNc2cc(C)cc(C)c2)cc1OC,4.88%,
CC(C)NC(=S)NN=C1CCCCCCCCCCC1,,5.01 µM (active)
CCc1nnc(NS(=O)(=O)c2ccc(N=Cc3c(C)[nH]n(-c4ccc(C)cc4)c3=O)cc2)s1,0.41%,
COc1ccc(C(=O)Nc2ccccc2C(=O)N/N=C/c2ccccc2OC)cc1,,12.6 µM (active)
O=C(Nc1cccc(C(F)(F)F)c1)c1cnccn1,12.2%,
COc1ccc(NC(=O)C(C)N2c3cccc4cccc(c34)S2(=O)=O)c(OC)c1 (stereo not given),-5.36%,
COc1ccc(CC(=O)N/N=C/c2cc([N+](=O)[O-])cc(Br)c2O)cc1,,3.16 µM (active)

SMILES,"activity, negative = inhibition",Potency
COc1ccc(CCNC(=O)C(=O)NCC2OCCN2S(=O)(=O)c2ccc(OC)c(C)c2)cc1 (stereo not given),-8.13%,
O=C(NNC(=S)NC1CCCCC1)c1ccccc1Cl,-4.51% [at 10 µM],
COc1ccc(C(=O)NCc2nnc(SCC(=O)Nc3cccc(OC)c3)o2)cc1,-0.7%,
COc1cc2c(cc1OC)CN(C(=O)c1cc(S(=O)(=O)N3CCCCC3)ccc1Cl)CC2,6%,
COc1ccc2[nH]c(C(=O)N/N=C/c3cc(OC)c(OC)c(OC)c3)cc2c1,-4.9%,
COc1ccc(C(=O)NCCn2nc(C)cc2C)cc1OC1CCN(C(C)=O)CC1,2.18%,
Cc1ccc(/C=N/NC(=O)C2=NNC(c3ccccc3)(c3ccccc3)C2)c(O)c1,,1.26 µM (active)
COc1ccc(NC(=O)CSc2nncc(=O)n2N)cc1OC,-8.72%,
Cc1ccc(NC(=S)Nc2ncccc2C)c(C)c1,,7.08 µM (active)
Cc1cc(C)c(SCCc2ccncc2)c(C)c1,,11.2 µM (active)
Cc1cccc(N2CCN(C(=O)CN(C)S(=O)(=O)c3ccc4c(c3)CCC(=O)N4)CC2)c1C,-6.16%,
CNC(=S)N/N=C/c1ccc(OCc2ccccc2)c(Br)c1,,3.55 µM (active)
COc1ccc(C(=O)NC(=S)NNC(=O)c2c(-c3ccccc3)noc2C)cc1,,5.62 µM (active)
CSc1nnc(C2CCCN(CC(=O)Nc3ccccc3N3CCOCC3)C2)n1C(C)C (stereo not given),-3.38%,
CCCCNC(=O)CN1C(=O)NC(Cc2ccccc2)(Cc2ccccc2)C1=O,-1.76%,
O=C(CC1C(=O)NCCN1C(=O)c1ccc([N+](=O)[O-])cc1)Nc1cccc(Cl)c1 (stereo not given),-9.4%,
CCN(CC)CCn1cnc2c1c(=O)[nH]c(=O)n2Cc1ccccc1,-2.59%,
COc1cccc(N(CC(=O)NC2CCCCCC2)S(=O)(=O)c2ccccc2)c1,-3.26%,
CN(C)S(=O)(=O)c1ccc(Oc2ccc(S(=O)(=O)N(C)C)cc2)cc1,,3.16 µM (active)
Cn1c(-c2ccco2)nc2cc3ccccc3cc21,,11.2 µM (active)
COc1cccc(N2CCN(c3ccc4nnc(CCC(=O)N5CCN(C)CC5)n4n3)CC2)c1,-6.09%,
CN(C)S(=O)(=O)c1ccc(NC(=O)N2CCOCC2)cc1,-9.25%,
O=C(NCc1ccc(Cl)cc1)NCc1ccc(Cl)cc1,1.13%,
C/C(CC(=O)Nc1ccc(N(C)C)cc1)=N\NC(=O)c1ccccc1F,16.6%,
Cc1cc(-c2n[nH]c(=S)n2-c2ccc(C)c(C)c2)no1,-17.5%,
S=C(NCCc1ccccc1)N1CCCCC1,-1.99%,
CCc1c(C)c2ccc(OC3CCCCC3=O)cc2oc1=O (stereo not given),6.03%,

SMILES,"activity, negative = inhibition",Potency
COc1ccc(/C=C2/C(=O)N(c3ccccc3)N=C2C)c(OC)c1,0.974%,
COc1cc2ccccc2cc1C(=O)N(CCN(C)C)c1nc2c(F)cccc2s1,-13.9%,
O=C(c1ccccc1)c1ccc(C(=O)N2CCN(c3ccccc3)CC2)cc1,-20.3%,
CC(C)(C)SCCSC1=CC(=O)CC(c2ccccc2)C1 (stereo not given),28.7%,
CC(C)c1ccc(NC(=O)NC2CCCCC2)cc1,12.2%,
Cc1cccc(OC(C)C(=O)N2CCc3ccccc3C2)c1 (stereo not given),-5.71%,
CCC(=C/c1sc2ccc3ccccc3c2[n+]1C)/C=C1\Sc2ccc3ccccc3c2N1C,,1 µM (active)
CC1CCN(C(=S)NC(=O)c2ccccc2Br)CC1,,3.55 µM (active)
Oc1ccccc1C=NC1CCCCC1N=Cc1ccccc1O (stereo not given),5.08%,
COc1ccc(N2CCN(S(=O)(=O)c3ccc4c(c3)NC(=O)C(C)C(=O)N4)CC2)cc1 (stereo not given),0.791%,
CCCc1nnc(NC(=O)CCC(=O)N2CCN(S(=O)(=O)c3ccc(OC)cc3)CC2)s1,-5.49%,
COC(=O)c1cc(S(=O)(=O)Nc2ccc(C)c(F)c2)c[nH]1,6.68%,
CC1CC(C)(C)NC(=S)N1CCC(=O)N1CCN(Cc2ccccc2)CC1 (stereo not given),-2.35%,
C/C(=N\OCC(=O)O)c1ccc(Cl)cc1,-2.96%,
COc1ccc(C(=O)COC(=O)Cn2cnc3c2c(=O)n(C)c(=O)n3C)c(OC)c1,0.743%,
C=CCNC(=S)NNC(=O)COc1c(Cl)cc(Cl)cc1Cl,,1.58 µM (active)
Cc1ccc(SCC(=O)Nc2ncc(C)s2)cc1,-15%,
COCCn1c(SCC(=O)N2CCCCCC2)nc2c(c1=O)SCC2,4.31%,
COC(=O)c1ccc(Nc2ncnc3sccc23)cc1,3.15%,
Cc1cc(Cl)ccc1NC(=S)NCCCN1CCCC1=O,4.91%,
O=C(NNS(=O)(=O)c1ccc([N+](=O)[O-])cc1)C1CCCCC1,-5.42%,
NC(N)=Nc1nc(-c2ccccc2)c2cc(Cl)ccc2n1,-4.6%,
CN(C)S(=O)(=O)c1ccc(NC(=O)COC(=O)Cn2[nH]c(=O)c3ccccc3c2=O)cc1,-2.41%,
COc1cc(/C=C/C(=O)O)cc(S(=O)(=O)Nc2ccccc2C(=O)NCCc2ccccc2)c1OC,-14%,
